Out of some 48,000 compounds screened, about 13,000 (27%) showed an effect of 50% or more. The list shows a part of the results.

For this assay, the system named is Wolbachia pipientis. The assay can be described thus: Anti-Wolbachia Cell-Based Screen. It is filed as functional. The note with it: 5 µM. Further details: scale not given: in the data most compounds retested in dose-response had high values.
Take `CCOCCN1CCN(CCOC)CC1C` (stereo not given): the “Percent Effect” value is listed as -2.366%.
Under `Cc1cc(=O)n2ncnc2n1CC(O)COCc1ccccc1Cl` (stereo not given) stands -44.43%.
As for `CCNC(=O)N(C)C(c1ccccc1)c1ccccn1` (stereo not given), the figure is 96.55%; as for `CC(C)c1nc(C2CCCN(C(=O)c3ccc4[nH]nnc4c3)C2)no1` (stereo not given), 134.9%.
Under `CCc1cnc2c(c1NCc1ccc(OC)cc1)c(=O)n(C)c(=O)n2C` stands 121.6%.
`CC(C)OCCN(Cc1cccc(O)c1)C1CCC(O)CC1` (stereo not given): the “Percent Effect” value is reported as -9.741%.
For `Cn1c(N)nnc1SC1CCCN(c2ccccc2F)C1=O` (stereo not given), the “Percent Effect” value is -7.514%.
As for `O=C(c1cc2c([nH]c1=O)CCC2)N1CCCCC1c1cccc(F)c1` (stereo not given), the figure is -12.81%; as for `CC(=O)Nn1c(C)cc(CN2CCCN(Cc3ccncc3)CC2)c1C`, 19.43%.
In the case of `c1ccc(NCc2ccsc2)c(Cn2cncn2)c1`, the “Percent Effect” value is on record as 3.372%.
Under `CCOCCNC(=O)c1cc(COc2cncc(Cl)c2)on1` stands -4.955%; under `Cc1ncc(C(=O)N2CC[C@@]3(O)CCN(C4CCCCC4)C[C@H]3C2)cn1`, 8.568%.
Under `COCCN1CCCC2(CCN(c3nc(C)nc4c3CCC4)C2)C1=O` (stereo not given) stands -6.714%; under `COCCc1noc(CNC2CCCN(c3cccnn3)C2)n1` (stereo not given), 6.075%.
As for `COC[C@H]1CCC[C@]12CN(CCc1ccccc1)CCO2.O=C(O)C(F)(F)F`, the figure is 30.11%.
Turning to `CC(C)c1ncc(S(C)(=O)=O)c(C2CCCNC2)n1` (stereo not given), the “Percent Effect” value is recorded as 16.25%.
Under `Cc1ccc(CN2CCOCC2)cc1NC(=O)c1ccsc1` stands -4.906%.
As for `COc1ccc(S(=O)(=O)N2Cc3c(CN(C)C)nn(C)c3C2)cc1.O=C(O)C(F)(F)F`, the figure is -0.8573%.
Under `CCOCCC(=O)NC1(c2cccc(Br)c2)CC1` stands 2.519%; under `c1ccc(-c2ncc(CNC3CCc4ncnn4C3)cn2)cc1` (stereo not given), 5.444%.
Regarding `CC(Cc1cn(CCc2nc(N)cc(O)n2)nn1)c1ccccc1` (stereo not given), the “Percent Effect” value was 116.8%.
Under `CC(CNC(=O)N1CCNC(=O)CC1)Cc1cccs1` (stereo not given) stands 17.79%.
With `Cc1nc2cc(C(=O)N3C[C@@H](C(=O)O)[C@H](c4ccncc4)C3)ccc2[nH]1`, the “Percent Effect” value is on record as -0.783%.
Take `CN(C)CCn1c([C@@H]2CCCO2)cc2cccnc21.Cl`: the “Percent Effect” value is 90.46%.
As for `CN(C)c1cc2c(nn1)CCN(C(=O)c1ccc(-n3cccn3)nc1)C2`, the figure is 103.2%; as for `Cc1nc(COC(=O)c2cccnc2C)no1`, 111.5%; as for `CN1C[C@@H](NC(=O)C(C)(C)C)C[C@H]1C(=O)NCc1ncc[nH]1`, -5.014%.
As for `CC(C)N1C[C@@H]2OCC(=O)N(Cc3ccccc3)[C@@H]2C1`, the figure is 4.027%; as for `CCCN(Cc1ccc(S(=O)(=O)NC)cc1)Cc1ccccc1OC`, 2.153%.
For `O=C(NCCn1cccn1)C1CCC(=O)N(CC2CCCCC2)C1` (stereo not given), the “Percent Effect” value amounted to 7.611%.
As for `Cc1noc(C)c1CCC(=O)N1CCN(CCn2cncn2)CC1`, the figure is -13.84%; as for `O=C(c1nc(Cc2c[nH]c3ccccc23)no1)N1CCCCC1`, 107.9%; as for `OCC1(CCOc2ccccc2)CCCN(c2ccc(Cl)cn2)C1` (stereo not given), 19.44%.
As for `CCS(=O)(=O)NCCNC(C)(C)c1nc(C)cs1`, the “Percent Effect” value is reported as -9.016%.
As for `O=C(NC1CC1)N1CCOCC2(C1)CN(c1ccccc1)C(=O)CO2` (stereo not given), the figure is 106.4%; as for `CC(Cc1ccco1)NC(=O)Nc1ccc(N2CCOCC2)nc1` (stereo not given), -10%; as for `O=C(CNCCn1cccn1)NCC1(c2ccccc2)CCOCC1`, 92.49%.
Regarding `Cc1cc(N2CCC3(CCCN(C4CCOCC4)C3=O)C2)ccn1` (stereo not given), the “Percent Effect” value is 118.2%.
As for `O=C(CCc1ccccc1Br)N1CC(S(=O)(=O)C2CCCCC2)C1`, the figure is 3.843%; as for `CC(C)Nc1ccc(-c2ccnc3c2ccn3C)nn1`, -2.658%; as for `Cc1ccc(NC(=O)CNc2cccc3c2CCCC3)c(Br)c1`, 9.995%.
As for `O=C(CCc1ccc(=O)[nH]n1)N1CCCC(COc2ccc(F)cc2)C1` (stereo not given), the “Percent Effect” value is on record as -3.616%.
Consider `CCN(CC)C(=O)c1cccc(Cn2nc(C)cc2C)c1`, for which the “Percent Effect” value was found to be -2.548%.
As to `Cc1nc(C2CCCN(C(=O)c3csc(C)n3)C2)no1` (stereo not given), the “Percent Effect” value was -14.77%.
Take `COc1ncccc1CNC(=O)c1cccc(C)n1`: the “Percent Effect” value is 6.477%.
On to `CC(=O)N[C@@H]1CN(S(=O)(=O)Cc2ccccc2)C[C@H]1C(C)C`, for which the “Percent Effect” value turned out to be 4.897%.
For the compound `Cc1ccc(NC(=O)NC(C)Cn2cccn2)cc1` (stereo not given), the “Percent Effect” value is listed as -6.589%.
For the compound `Cc1cc(C(=O)NCc2ccc(-c3n[nH]cc3C(=O)N(C)C)cc2)on1`, the “Percent Effect” value is reported as 136.2%.
Consider `Cc1nnc(NC(=O)CN2CCOC(Cn3cccn3)C2)s1` (stereo not given), for which the “Percent Effect” value was -11.4%.
As for `CNC(=O)COc1cccc(CNC(=O)c2c(C)noc2C(C)C)c1`, the figure is 111.4%; as for `O=C(CCCn1cncn1)NC1(c2ccc(Cl)cc2)CCC1`, -16.99%.
As for `CC(=O)N1CCC(c2nc(Cc3ccccc3)no2)C1` (stereo not given), the figure is -18.53%; as for `COc1c(C2CCCN2Cc2nnc(C3CC3)o2)c(C)nn1C` (stereo not given), -22.17%.
Turning to `CCC(C)C(=O)NCc1cc(Br)c(OC)c(OC)c1` (stereo not given), the “Percent Effect” value was -3.921%.
Under `N#Cc1ccccc1N1CCCN(CC(=O)Nc2ccccc2Cl)CC1` stands 11.85%; under `CCn1cc(S(=O)(=O)NCC(OC)c2ccccc2)cn1` (stereo not given), 8.527%.
`CC(C)N(C)S(=O)(=O)c1ccc2c(c1)CCN(C(=O)c1cnccn1)C2`: the “Percent Effect” value is recorded as 109.6%.
Take `CCC(=O)N(CC)C(c1cccnc1)c1ccc2c(c1)CCO2` (stereo not given): the “Percent Effect” value is on record as -9.514%.
As for `Cc1cc(C)n(C2CCCN(C(=O)c3c(C)noc3C)C2)n1` (stereo not given), the figure is -7.23%; as for `CNc1nc(C(=O)N2CCCC(c3nccn3CC3CCC3)C2)cs1` (stereo not given), 4.458%; as for `COC(=O)[C@@H]1C[C@H](NC(=O)c2cc(=O)[nH]c3ccc(C)cc23)CN1C`, 103.5%.
As for `c1cc2c(cc1CN(Cc1nc(C3CC3)no1)C1CCCC1)OCO2`, the figure is 88.61%.
Consider `O=C(Oc1ccccc1)N1CCC(CNS(=O)(=O)c2cccnc2)CC1`, for which the “Percent Effect” value is reported as 12.7%.
Under `COc1ccccc1OCc1cc(C(=O)N2[C@H](C)CC[C@@H]2C)n[nH]1` stands -29.7%; under `O=S(=O)(N1CCCC1)N(Cc1ccccc1)CC1CCCO1` (stereo not given), 124.5%; under `CCn1nccc1CNc1[nH]cnc2nc(C)nc1-2`, 100.2%.
Under `O=C(N[C@@H]1CN(Cc2ccccc2)C[C@@H]2CCCO[C@@H]21)C1CC1.O=C(O)C(F)(F)F` stands -2.249%; under `CO[C@@H]1CN(c2ccccc2)S(=O)(=O)[C@@]12CCN(S(C)(=O)=O)C2`, 80.67%; under `CC(C)Nc1cc(N2CCCC3(CN(C)C(=O)O3)C2)ncn1` (stereo not given), -4.728%.
On to `Cc1noc([C@@]23CCO[C@@H]2CCN(C(=O)c2cc(C)[nH]c2C)C3)n1`, for which the “Percent Effect” value is on record as 12.25%.
Under `CO[C@H]1CCN(C(=O)c2ccc3[nH]nnc3c2)C[C@@]12CCCO2` stands 102.9%; under `Cc1cc2ccncc2n1CC1(O)CCN(C(=O)c2cccnc2)CC1`, 107.2%.
As for `Cc1[nH]nc(CCC(=O)N2C[C@H]3CC[C@@H]2CN(C(=O)N(C)C)C3)c1C`, the figure is -18.31%.
On to `CN(C)CCN1CCN(Cc2cccc(C#N)c2)Cc2cccnc21.O=C(O)C(F)(F)F.O=C(O)C(F)(F)F.O=C(O)C(F)(F)F`, for which the “Percent Effect” value came to 101.9%.
As for `CC(C)N(C)[C@@H]1CCN(C(=O)[C@H]2CCCO2)[C@H]1Cc1cnn(C)c1`, the figure is -7.042%.
Under `COc1cc2c(c(OC)c1OC)CCN(CCN1CCCCC1)CC2` stands 112.9%.
Consider `O=C(CCCn1cncn1)N1CCC2(CCCN(CC3CC3)C2=O)C1` (stereo not given), for which the “Percent Effect” value is listed as 15.06%.
Under `Cc1cnn(CCNCc2ccc(F)cc2Cl)c1` stands -9.942%; under `Cn1cc(C#N)cc1C(=O)Nc1ccc(CN2CCOCC2)cn1`, -7.398%; under `O=C(O)C(F)(F)F.O=C1NC2(CCN(C(=O)c3ccccc3)CC2)CC1c1cccnc1` (stereo not given), -9.682%.
As for `C=C(C)CN1C(=O)CC(Cc2ccc(F)cc2)C1=O` (stereo not given), the “Percent Effect” value was -35.72%.
Under `Cc1cc(C(=O)NCc2ccc(N3CCCC(C(N)=O)C3)cc2)no1` (stereo not given) stands -5.438%; under `Cn1ccnc1CN1CCOC[C@H]1c1nc(C(C)(C)C)co1`, -3.783%.
On to `CCN(C)C(=O)c1ccc(N(C)Cc2cc(-c3ccncc3)no2)nc1`, for which the “Percent Effect” value is recorded as -25.61%.
For the compound `CCCc1ccc(CN2CCN(C(=O)N(C)C)[C@@H]3CS(=O)(=O)C[C@@H]32)o1`, the “Percent Effect” value is recorded as 6.47%.
With `CSCCC(NC(N)=O)C(=O)NCc1cnn(-c2ccccc2)c1` (stereo not given), the “Percent Effect” value is -24.8%.
As for `COCCN1CCN(CC(O)c2cc(OC)ccc2OC)CC1` (stereo not given), the figure is 7.391%.
As for `CCc1nc(CN(C)C2CCN(Cc3nnc(C4CCC4)o3)C2)no1` (stereo not given), the figure is 110.6%; as for `CO[C@@H]1CN(c2ccccc2)S(=O)(=O)[C@@]12CCN(C)C2`, 121.6%; as for `COc1cc(CNCCc2cnn(C)c2)cc2c1OCCO2`, -13.22%.
Consider `CCOc1ccc(Cl)c(C(=O)NC(Cc2ccccc2)C(N)=O)n1` (stereo not given), for which the “Percent Effect” value is listed as -4.15%.
For `CN(C(=O)c1ncn2c1CN(C)S(=O)(=O)c1ccccc1-2)C1CC1.O=C(O)C(F)(F)F`, the “Percent Effect” value is given as 110.5%.
As for `CCN(C)C(=O)c1ccc(N2CCC(Oc3cccc(F)c3)CC2)nc1`, the figure is -6.141%; as for `COc1ccc(CN2CCCn3nnc(COCC4CC4)c3C2)cc1.O=C(O)C(F)(F)F`, -11.72%; as for `CC(=O)N1CCC(NC2(Cc3cc(CN(C)C)on3)COC2)CC1`, -3.87%.
On to `CN(CCO)Cc1nnc(C2CCN(C(=O)C3CCOCC3)CC2)n1C`, for which the “Percent Effect” value is listed as -7.962%.
For `Cc1nn(CCO)c(C)c1CNC1CCCCc2ccccc21` (stereo not given), the “Percent Effect” value was 2.659%.
Under `COc1cc(N2CC3(CCN(c4ncccn4)C3)C2)ncn1` stands -18.99%; under `CCOc1cccc(COC(=O)c2scnc2C)n1`, -15.18%.
Under `CCCOc1ccc(OCCN2CCOCS2(=O)=O)cc1` stands -1.298%; under `COCCNc1nc2c(c(NCCc3cccs3)n1)CCNCC2`, 23.06%.
On to `COc1cccc(-c2n[nH]cc2-c2nc(CN3CCCC3)no2)c1`, for which the “Percent Effect” value is recorded as -0.8918%.
On to `O=C(NCC1OCCc2cn(CC3CC3)nc21)c1ccsc1` (stereo not given), for which the “Percent Effect” value is reported as -6.452%.
For the compound `CN1CCN(C(=O)c2cc(NC(=O)c3ccccc3)n(C)n2)CC1`, the “Percent Effect” value came out at 103.5%.
Consider `CCN(CCN1CCCCCC1)C(=O)c1cnc(-c2cccnc2)nc1`, for which the “Percent Effect” value stood at -4.892%.
Under `CN1CCC(CN(C)S(=O)(=O)CC2CCCCC2)CC1` stands -3.898%; under `O=C1CC2(CCN(CCO)CC2)CN1Cc1cc(F)cc(F)c1`, -5.03%.
Consider `CCNC(=O)[C@@H]1C[C@H](N)CN1Cc1ccc(-c2cc[nH]n2)o1`, for which the “Percent Effect” value is 2.507%.
As for `Cc1nnc(C2Cc3ccccc3CN2Cc2nc(C(C)C)no2)o1` (stereo not given), the figure is 134.6%; as for `CCc1nc(Cn2ccnc2-c2nccn2C)no1`, 0.7793%.

Values taken from ChEMBL document CHEMBL3988442, “University of Dundee, Small-Polar-MMV Screening Library” (2021).
